# Active and inactive are the calls of the source. Rule for the calls: active = hit-call score of the fitted dose curve at least 0.9, where 1 is the maximum; inactive = score below 0.9.
# Biological target: human Phosphatase (PTEN), PTEN (gene 5728) (UniProt P60484)
# Experiment: ERF_TW_ENZ_hPTEN: Eurofins (ERF) Enzymatic LeadHunter Assay for human Phosphatase (PTEN)
# Method: ERF_TW_ENZ_hPTEN is a biochemical, single-readout assay that uses extracted gene-proteins in a cell-free assay. Measurements were taken 1 hour after chemical dosing in a 96-well plate. See PTEN Human Phosphatase Enzymatic Assay, Panlabs.ERF_TW_ENZ_hPTEN is an assay component calculated from the ERF_TW_ENZ_hPTEN assay. It is designed to measure enzyme activity using a type of enzyme reporter as detected by fluorescence intensity with spectrophotometry technology.Data from the assay component ERF_TW_ENZ_hPTEN was analyzed at the assay endpoint, ERF_TW_ENZ_hPTEN, in the positive analysis fitting direction relative to DMSO as the negative control and baseline of activity. Using a type of enzyme reporter, loss-of-signal activity can be used to understand changes in enzymatic activity as they relate to gene PTEN. To generalize the intended target to other relatable targets, this assay endpoint is annotated to the phosphatase intended target family, where the subfamily is dual-specific phosphatase.
# Human recombinant phosphatase PTEN expressed in E. coli is used. Test compound and/or vehicle is preincubated with 2 ug/ml enzymedouble dagger for 15 minutes at 37C in modified Tris-HCl buffer pH 8.5. The reaction is initiated by addition of 100 uM DiFMUP for 60 minutes. Determination of the amount of DiFMU formed is read spectrofluorimetrically at 358 nm/450 nm. […]
# human Phosphatase (PTEN), PTEN (gene 5728), sequence (P60484 whole entry, looked up): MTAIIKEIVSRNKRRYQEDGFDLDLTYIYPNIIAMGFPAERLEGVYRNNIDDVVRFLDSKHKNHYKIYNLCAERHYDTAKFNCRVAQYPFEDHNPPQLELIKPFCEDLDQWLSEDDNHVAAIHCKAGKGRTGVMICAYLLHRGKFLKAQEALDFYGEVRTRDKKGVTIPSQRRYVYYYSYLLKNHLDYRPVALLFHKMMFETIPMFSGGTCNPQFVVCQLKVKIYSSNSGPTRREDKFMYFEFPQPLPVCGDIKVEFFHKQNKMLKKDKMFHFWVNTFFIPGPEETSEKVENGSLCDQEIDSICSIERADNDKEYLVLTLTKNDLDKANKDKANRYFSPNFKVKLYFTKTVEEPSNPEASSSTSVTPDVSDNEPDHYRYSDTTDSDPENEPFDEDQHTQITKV
row,Compound,AC50
1,O=C(/C=C/c1ccc(O)cc1)CC(=O)/C=C/c1ccc(O)cc1,5 µM (active)

# From PubChem BioAssay AID2284128 (EPA ToxCast)
